Consider 20 compounds from PubChem BioAssay (NCATS).

Inconclusive results are not listed. Values without a mark were called inactive. Calls of active or inactive are those of the source. Calls follow the shape of the dose curve; as a rule, active = well fitted curve in the direction sought with a large enough effect; inconclusive = small, poorly fitted or top-dose-only effect, or another doubt; inactive = no such curve, though single readings can be large; an effect the other way counts as inactive or inconclusive.
Potency is read from the fitted curve at half-maximal effect.

The nature of the first test: Viability qHTS for spleen associated tyrosine kinase inhibitor (SYKi) drug resistant MV4-11 cells (AID 1963824). Also: nearly all actives have a fitted effect of over 35% in size. The following applies: SYKi-resistant MV4-11 viability, CellTiter-Glo, 72 h; series mostly up to 45 µM. The method, boiled down:
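SYK-inhibitor-resistant MV4-11 AML cells were seeded at 500 per well onto compound and cultured 72 hours (37 °C, 5% CO2). CellTiter-Glo was then added, and after 10 min at room temperature, luminescence gave viability.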
As for `COc1cccc(CN(C(=O)CC(C)(C)C)[C@H]2C[C@H](C(=O)N3CCNCC3)N(Cc3ccc4c(c3)OCO4)C2)c1`, the Potency was 16.4 µM (active).
As for `COc1cc(/C=C2\CC[C@H]3COC[C@@H](c4cc(F)c(F)c(F)c4)N3C2=O)ccc1-n1cnc(C)c1`, the Potency is 13 µM (active).
On the same count and under the same terms, the result for `CCc1cc2c(cc1CC)CC(NCC(O)c1ccc(O)c3[nH]c(=O)ccc13)C2` (stereo not given) reads 13 µM (active).
On the same count and under the same terms, the result for `Cn1cc(CCn2cnc(-c3cnn(C)c3)c2-c2ccc(C#N)cc2)cn1` reads “inactive”.
In the case of `COc1cccc(N2CCN(C3=Nc4c(F)cccc4[C@H](CC(=O)O)N3c3cc(C(F)(F)F)ccc3OC)CC2)c1`, the Potency was 18.4 µM (active).
On the same count and under the same terms, the result for `CCC(C)/C=C(C)/C=C/C1=CC2=C(Cl)C(=O)C(C)(OC(C)=O)C(=O)C2=CN1C(CCCN=C(N)N)C(=O)O` (stereo not given) reads “inactive”; that for `C=C(COC(=O)C(C)C)C1Oc2cc(C(C)=O)ccc2C1OC(=O)C(C)C` (stereo not given), “inactive”.
On to `C/C=C/C=C/[C@@H]1O[C@](O)([C@H](CC)C(=O)NC/C=C/C=C(\C)[C@@H](OC)[C@@H](C)[C@@H]2O[C@H](/C=C/C=C/C=C(\C)C(=O)c3c(O)ccn(C)c3=O)[C@H](O)[C@@H]2O)[C@H](O)[C@H](O)C1(C)C`, for which the viability, % of control is 85.3% [at 9.25 µM].
`CC(C)S(=O)(=O)Nc1ccc(F)c(C(=O)c2c[nH]c3ncc(-c4cccnc4)cc23)c1F`: the Potency is 2.91 µM (active).
Still for that read-out and setting: then `COC(CCc1ccc(O)cc1)CC(=O)CCc1ccc(O)cc1` (stereo not given), with 14.3 µM (active).
As to `COc1cnc(-c2ccc(Cn3c(CC(C)(C)C(=O)O)c(SC(C)(C)C)c4cc(OC[C@@H]5Cc6ccccc6N5C(C)=O)ccc43)cc2)nc1`, the Potency is 12.8 µM (active).
Take `c1cc(NC2CCNCC2)nc(-c2cnc3ccccn23)c1`: the Potency was 0.0206 µM (active).

The nature of another test: Cellular viability qHTS for adrenocortical cancer (ACC) cell line NCI-H295R (AID 1963990). Also: nearly all actives have a fitted effect of over 60% in size. The following applies: CellTiter-Glo ATP luminescence, 48 h; series mostly up to 46.1 µM. The method, boiled down: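 Luminescent ATP read-out (CellTiter-Glo, 20 min RT) after 48 h drug exposure of NCI-H295R cells; a titration up to 46 uM final. Data normalized to doxorubicin (100% inhibition) and DMSO (0%); 4-parameter fit gives IC50, max response.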
With `CCCCNc1ccc(C(=O)OCCOCCOCCOCCOCCOCCOCCOCCOCCOC)cc1`, the Potency result was “inactive”.
The same measure, in the same setting: then `N#C/C(=C\c1ccc(O)c(O)c1)C(=O)NCc1ccccc1`, with “inactive”; and `O=C(O)Cc1ccc(OCCNC[C@H](O)c2ccccc2)cc1`, with “inactive”.
The same measure, in the same setting: the result for `COC(=O)c1ccc([C@H]2c3[nH]c4ccccc4c3C[C@H](C(=O)OC)N2C(=O)CCl)cc1` reads 0.0891 µM (active).
On to `O=C(NOCCO)c1ccc2cncn2c1Nc1ccc(I)cc1F`, for which the Potency result is “inactive”.
Same read-out and setting: the result for `Cc1c(-c2ccc(-c3ccccc3F)cc2)nc2ccc(F)cc2c1C(=O)O` reads “inactive”.
The same measure, in the same setting: the result for `Cc1nnn(C)c1-c1cnc2c3ccc(C(C)(C)O)cc3n([C@H](c3ccccc3)C3CCOCC3)c2c1` reads 0.178 µM (active).
Same read-out and setting: then `Cc1ccsc1C(=CCCN1CCC[C@@H](C(=O)O)C1)c1sccc1C`, with “inactive”.
